# Over roughly 1,000 compounds, “relative growth recovery (pomalidomide 10 uM = 100%, DMSO = 0%)” has its median near -1.6; the highest 2% begin near 21. This is one part of a sample in which the highest values are shown more often than they occur.
# Test system: HEK293FT dCK*-IKZF1
# Experiment: relative growth recovery (pomalidomide 10 uM = 100%, DMSO = 0%); higher = more growth rescue (IKZF1 fusion degradation)
# Conditions: compound concentration: 5 uM; AraC concentration: 0.3 uM; overnight pretreatment + 4 days AraC
# Experimental: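 Growth recovery screen of the molecular-glue-like (Specs) library. HEK293FT cells expressing a dCK*-IKZF1 fusion (primary) or dCK* alone (counter) were pretreated overnight with compound at 5 uM, then given 0.3 uM AraC for 4 days. Hoechst nuclei were counted by imaging. Primary: normalised to pomalidomide (100%) and DMSO (0%), mean of 2 replicates. Counter: normalised to no-AraC (100%) and AraC+DMSO (0%), single replicate.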
row,Structure (SMILES),relative growth recovery
1,Cc1cc(C)c(S(=O)(=O)Nc2ccc(S(=O)(=O)Nc3ncccn3)cc2)c(C)c1,6.84%
2,O=C(O)CN1CCN(c2cccc3c2C(=O)N(C2CCC(=O)NC2=O)C3=O)CC1 (centres undefined),0.995%
3,COc1cc(NS(=O)(=O)c2ccc(NC(=O)C3CC3)cc2)nc(OC)n1,-1.71%
4,Cc1csc(Nc2cccc(C3CCN(CC(=O)N4CCC(C(N)=O)CC4)CC3)n2)n1,5.36%
5,Cc1csc(Nc2cccc(C3CCCN3C(=O)CCCc3ccc(F)cc3)n2)n1 (centres undefined),0.885%
6,Cc1ccnc(NS(=O)(=O)c2ccc(NC(=O)c3ccc(Cl)cc3[N+](=O)[O-])cc2)n1,-0.255%
7,COCCNC(=O)C1(c2cccc(Nc3ncc(C)s3)n2)CCN(C(=O)C2CCCCC2)CC1,-5.38%
8,COCC(=O)N1CCC(c2cccc(Nc3ncc(C)s3)n2)CC1,-19.4%
9,Cc1cc(OCC(=O)Nc2ccc(S(=O)(=O)Nc3ncccn3)cc2)ccc1Cl,-0.26%
10,Cc1ccc(C)c(OCC(=O)Nc2ccc(S(=O)(=O)Nc3nc(C)cc(C)n3)cc2)c1,-2.19%
11,O=C(C1CCCCC1)N1CCOC(c2cccc(Nc3ncc(Cc4ccccc4)s3)n2)C1 (centres undefined),2.33%
12,COc1ccc(C(=O)Nc2ccc(S(=O)(=O)Nc3ncccn3)cc2)c(OC)c1,-1.31%
13,Cc1ccc(S(=O)(=O)Nc2ccc(S(=O)(=O)Nc3ncccn3)cc2)cc1,-3.26%
14,O=C(O)COCCOCCNc1cc2c(cc1F)C(=O)N(C1CCC(=O)NC1=O)C2=O (centres undefined),-7.7%
15,O=C(C1CCCCC1)N1CCC(Cc2cccc(Nc3nccs3)n2)CC1,4.47%
16,Cc1csc(Nc2cccc(C3CN(C(=O)CCn4ncc5ccccc54)CCO3)n2)n1 (centres undefined),18.8%
17,CC(C)Nc1nc(NC(C)C)nc(NS(=O)(=O)c2ccc(N)cc2)n1,-1.87%
18,CS(=O)(=O)NCC(=O)N1CCC(c2cccc(Nc3ncc(-c4ccccc4)s3)n2)CC1,-20.5%
19,COc1ccc(C(=O)Nc2ccc(S(=O)(=O)Nc3ccccn3)cc2)cc1,-5.12%
20,COc1ccc(C(=O)Nc2ccc(S(=O)(=O)Nc3cc(OC)nc(OC)n3)cc2)c(OC)c1,3.94%
21,Cc1cnc(Nc2cccc(C3CCCN3C(=O)c3nccc4ccccc34)n2)s1 (centres undefined),2.39%
22,Cc1ccc(Nc2nc(C3CCCN(CC(N)=O)C3)cs2)nc1 (centres undefined),-5.75%
23,Cc1cc(NS(=O)(=O)c2ccc(NC(=O)COc3ccccc3Cl)cc2)nc(C)n1,3.46%
24,Cc1cnc(Nc2cccc(C3CN(C(=O)CN(CCC(C)C)c4ccccc4)CCO3)n2)s1 (centres undefined),-3.83%
25,CC(=O)Nc1ccc(S(=O)(=O)Nc2cc(C)nc(C)n2)cc1,-1.14%

row,Structure (SMILES),relative growth recovery
1,Cc1ccc(C(=O)Nc2ccc(S(=O)(=O)Nc3cc(C)nc(C)n3)cc2)cc1,-1.57%
2,CCCCc1cnc(Nc2cccc(C3CCN(C(=O)C(C)(C)NC(=O)OC(C)(C)C)CC3)n2)s1,-15.7%
3,CN1CCN(CC(=O)N2CCC(c3cccc(Nc4ncc(-c5ccccc5)s4)n3)CC2)CC1,-17.9%
4,Cc1ccnc(NS(=O)(=O)c2ccc(NC(=O)c3ccc4c(c3)OCO4)cc2)n1,0.925%
5,Cc1nc(Nc2cccc(C3CCCN3C(=O)CCCN3C(=O)CNC3=O)n2)sc1C (centres undefined),3.93%
6,CC(=O)N1CCCC(c2csc(Nc3ccc(C)cn3)n2)C1 (centres undefined),-5.95%
7,Cc1cc(C)nc(NS(=O)(=O)c2ccc(Nc3nc(-c4cccnc4)cs3)cc2)n1,-1.15%
8,O=C1CCC(N2C(=O)c3cc(F)c(N4CCC(Cn5cc(C(=O)O)cn5)CC4)cc3C2=O)C(=O)N1 (centres undefined),-2%
9,Cc1cc(NS(=O)(=O)c2ccc(NC(=O)c3cccnc3)cc2)nc(C)n1,1.28%
10,CC(=O)Nc1ccc(-c2csc(Nc3ccc(Cl)cn3)n2)cc1,-2.84%
11,COc1ccccc1CCC(=O)N1CCOC(c2cccc(Nc3ncc(C)s3)n2)C1 (centres undefined),10.8%
12,Cc1cc(C)nc(NS(=O)(=O)c2ccc(NC(=O)c3ccc(S(=O)(=O)N(C)C)cc3)cc2)n1,-5.78%
13,Cc1ccc2[nH]c3nc(SCC(=O)Nc4ccc(F)cc4)nnc3c2c1,-0.35%
14,COc1ccccc1CCC(=O)N1CCC(c2cccc(Nc3ncc(C)s3)n2)CC1,19%
15,Cc1nc(Nc2cccc(C3CN(C(=O)CCc4c(C)n[nH]c4C)CCO3)n2)sc1C (centres undefined),-0.835%
16,O=[N+]([O-])c1ccc(S(=O)(=O)Nc2ccc(Cl)cn2)cc1,-4.66%
17,O=C(Nc1ccc(S(=O)(=O)Nc2ncccn2)cc1)c1cccc(Br)c1,-4.75%
18,O=C1CCC(N2C(=O)c3ccc(C(=O)O)cc3C2=O)C(=O)N1 (centres undefined),-0.47%
19,Cc1cccc(C)c1OCC(=O)Nc1ccc(S(=O)(=O)Nc2ncccn2)cc1,1.77%
20,Cc1csc(Nc2cccc(C3CN(C(=O)CCc4nc(C)no4)CCO3)n2)n1 (centres undefined),5.6%
21,Cc1ccc(C(C)C)c(OCC(=O)Nc2ccc(S(=O)(=O)Nc3ccccn3)cc2)c1,-1.57%
22,CC(=O)Nc1ccc(S(=O)(=O)N(C#N)c2nc(C)cc(C)n2)cc1,4.26%
23,CCC(Oc1ccccc1)C(=O)Nc1ccc(S(=O)(=O)Nc2nc(C)cc(C)n2)cc1 (centres undefined),-3.29%
24,Cn1nccc1/C=C/C(=O)N1CCCC(c2cc3ccccc3c(Nc3nccs3)n2)C1 (centres undefined),-10.2%
